In all, about 2,300 compounds went through this assay and about 2,100 (91%) were called active.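 The calls were made as follows: active = compounds raising the signal whose fitted half-maximal concentration is at or below their top tested dose (cut at about 25 µM in these data); inconclusive = flat fit at 30 to 70% activity, or a poor fit; inactive = the rest.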 The set was probably picked from earlier hits. Not all results are given here. Entries with a potency or affinity are not part of this list.
Assay: cytokine-free beta-cell viability effect – INS-1E rat cells, ATP luminescence, cherry pick, counter-screen for beta-cell apoptosis protection project, dose response (AID 463229);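 also: 0% = median of neutral control wells and 100% = median of positive control wells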
Conditions: INS-1E rat beta cells, no cytokines, CellTiter-Glo ATP, 48 h; series mostly up to 26 µM; activity change (ATP luminescence): at the top concentration

SMILES	activity change (ATP luminescence)
CCOc1ccc(/C=N/Nc2ccc(Cl)nn2)c(O)c1	13.6% (inactive)
Cc1cc(C)nc(OC(=O)c2ccc(Cl)cc2Cl)n1	13.3% (inactive)
Cc1ccc(C(=O)O/N=C/c2c(N3CCOCC3)n(C)c3ccccc23)cc1	-6.85% (inactive)
Cc1ccc2c(C)ccc(O)c2n1	-15.9% (inactive)
CCCNC(=O)c1c(N)n(-c2cccc(OC)c2)c2nc3ccccc3nc12	11.9% (inactive)
CC(=O)Nc1ccc(C2=CC(=O)C[C@H](c3ccc4c(c3)OCO4)C2)cc1	-42.7% (inactive)
FC(F)(F)c1ccccc1NC(=S)N1CCc2ccccc2C1	142% (inactive)
Fc1ccc(Oc2nc(-c3ccccn3)nc3ccccc23)cc1	-68.1% (inactive)
O=C(CCCN1C(=O)/C(=C/c2ccccc2)SC1=S)NCCCn1ccnc1	15.9% (inactive)
O=[N+]([O-])c1ccc(/C=N/Nc2ccnc3cc(Cl)ccc23)o1	107% (inactive)
CC1(C(=O)OCC(=O)N2c3ccccc3Sc3ccccc32)CC1(Cl)Cl (stereo unspecified)	-6.03% (inactive)
Nc1ccc2nn(-c3cccc4ccccc34)nc2c1	-43.9% (inactive)
CC(=O)Cc1cc(O)c2ccccc2c1OC(=O)c1ccc(Br)cc1	22.1% (inactive)
Cc1cc2cc(CN3C(=O)c4ccccc4C3=O)ccc2n1C	-10.1% [at 12 µM] (inactive)
Cc1ccc(NC(=O)c2c(-c3c(F)cccc3Cl)noc2C)cc1F	-18.3% (inactive)
O=C1/C(=N\S(=O)(=O)c2cccs2)C([n+]2ccc(CCCc3ccccc3)cc2)=C([O-])c2ccccc21	-34.3% (inactive)
CC(C)(C)c1cc[n+](C2=C([O-])c3ccccc3C(=O)/C2=N\S(=O)(=O)c2ccccc2)cc1	2.78% (inactive)
Cc1ccccc1Nc1c(-c2ccccn2)nc2c(C)cccn12	-20.1% (inactive)
COc1cc(NC2CCCCC2O)c2nc(-c3ccc(Cl)cc3)ccc2c1 (stereo unspecified)	-33.5% (inactive)
COc1ccc(NC(=O)CN(C)C(=O)/C=C/c2ccc(S(=O)(=O)N3CCCCCC3)cc2)cc1	1.68% (inactive)
CC(C)C[C@H]1CN=C(Nc2ccccc2)N1CCC(C)c1ccccc1 (stereo partly specified)	13.4% (inactive)
CCC(CC)C(=O)c1c[nH]c(C(=O)NCc2ccccn2)c1	-14.1% (inactive)

SMILES	activity change (ATP luminescence)
Cc1ccc(C)c(NS(=O)(=O)c2ccc(OCC(=O)NCc3cccnc3)cc2)c1	-6.95% (inactive)
O=C(Cc1ccc([N+](=O)[O-])cc1)Nc1cccnc1	14.2% (inactive)
C/C(=N\NC(N)=S)c1ccncc1	-12.3% (inactive)
O=C(NNC(=O)c1ccccc1OCc1ccccc1)c1ccccc1O	92.6% (inactive)
C/C(Cn1nnc([N+](=O)[O-])n1)=N\NC(=O)c1ccccc1Cl	53.7% (inactive)
Clc1ccc(SCc2cc(N3CCOCC3)nc(-c3ccccn3)n2)cc1	-38.8% (inactive)
CCN(CC)C(=O)C1CCCN(C(=S)Nc2cccc3ccccc23)C1 (stereo unspecified)	-7.12% (inactive)
CC(C)(C)C(=O)NC(Nc1cccc2cccnc12)C(Cl)(Cl)Cl (stereo unspecified)	-44.1% (inactive)
CCCOc1ccc2c3c(c(=O)oc2c1OCCC)CCCC3	5.09% (inactive)
COc1ccc(/C=N/N2CCN(Cc3ccccc3)CC2)cc1	14.5% (inactive)
C/C(=N\Nc1nc(C)cc(-c2ccccc2)n1)c1ccc(F)cc1	3.42% (inactive)
C/C(=N\Nc1nc(C)cc(-c2ccccc2)n1)c1ccccc1	-42% (inactive)
C=CC[C@@H](CC(=O)N(CCO)Cc1ccccc1)C(=O)N[C@H](COC(=O)[C@@H](CC=C)CC(=O)OC(C)(C)C)c1ccccc1	-11% (inactive)
Cc1cc(C)n(-c2nc(NC(C)(C)C)nc(NC(C)(C)C)n2)n1	7.64% (inactive)
NNC(=S)Nc1ccc(OC(F)(F)F)cc1	-13.7% (inactive)
COC(=O)c1sccc1S(=O)(=O)Nc1ccc(N2CCCCC2)cc1	-9.33% (inactive)
COc1ccc(NC(=O)N(C)C[C@H]2Oc3c(NS(=O)(=O)c4ccc(F)cc4)cccc3C(=O)N([C@H](C)CO)C[C@@H]2C)cc1	-3.98% (inactive)
c1ccc(-c2nnc(CSc3ccc4c(c3)OCCO4)o2)cc1	8.99% (inactive)
Fc1cccc(Cl)c1-c1nnc2ccc3ccccc3n12	109% (inactive)
Nc1ccc(Nc2ccccc2)cc1	-6.88% (inactive)
CCN(CC)S(=O)(=O)c1cccc(NC(=O)c2cc(-c3cccs3)nn2-c2ccccc2)c1	-34.7% (inactive)
Cc1ccc(S(=O)(=O)Nc2ccc(C(OC(=O)c3ccccc3[N+](=O)[O-])(C(F)(F)F)C(F)(F)F)cc2)cc1	29.1% (inactive)

SMILES	activity change (ATP luminescence)
c1ccc(N2CCN(CC3CCCCC3)CC2)cc1	0.86% (inactive)
CCCCOC(=O)c1ccc(NC(c2ccc(C)cc2)P(=O)(OC)OC)cc1 (stereo unspecified)	-8.14% (inactive)
Cc1ccc(C2CC(c3cccc(C)c3)n3nc(N)nc3N2)cc1 (stereo unspecified)	0.0824% (inactive)
COc1ccc(C2CC(c3cccc(C)c3)n3nc(N)nc3N2)cc1 (stereo unspecified)	-17.7% (inactive)
CCOC(=O)CSc1nc2c(c(=O)[nH]1)C(C)(CC)Cc1ccccc1-2 (stereo unspecified)	12.6% (inactive)
O=C(O)c1ccc(/C=C2\SC(=S)N(Nc3ccccc3)C2=O)cc1	-8.76% (inactive)
CN1N=C(C(C)(C)C)CSC1=Nc1ccccc1	-33.1% (inactive)
CC(=O)c1c(C)n(CC(=O)NCc2ccco2)c2ccccc12	-41% (inactive)
Cc1ccc(N2C(=O)CSC2c2cccnc2)c(Cl)c1 (stereo unspecified)	-1.78% (inactive)
CN(C)c1ccc(NC(=S)NC23CC4CC(CC(C4)C2)C3)cc1	19.4% (inactive)
COc1ccccc1NS(=O)(=O)c1cccc(NC(=O)c2[nH]c(C)c(C(C)=O)c2C)c1	-29.7% (inactive)
O=C(CC1CC2CCC1C2)NCCc1ccc(Cl)cc1 (stereo unspecified)	-13.3% (inactive)
CNC(=S)N(Cc1cccs1)Cc1cc2cc(OC)c(OC)cc2[nH]c1=O	-23.9% (inactive)
CCN(CC)c1ccc(N=Cc2ccccc2[N+](=O)[O-])cc1	-29.5% (inactive)
CC1CC(=O)N(c2ccc(Br)cc2)C(=O)C1	0.825% (inactive)
Cn1cccc1/C=N/NC(=O)Cc1cccs1	-5.79% (inactive)
CCOC(=O)c1sc(SC)c2c1CCC/C2=N/OC	6.05% (inactive)
COc1cnc(-c2ccccn2)nc1N(C)c1ccccc1	116% (inactive)
O=C(CCCCC(=O)Nc1ccc(F)cc1F)Nc1ccc(F)cc1F	3.54% (inactive)
C/C(=N\Nc1nc(-c2ccccn2)nc2ccccc12)c1ccc(F)cc1	-13.2% (inactive)
O=C(c1ccc(F)c(S(=O)(=O)N2CCOCC2)c1)N1CCN(c2ccc(F)cc2)CC1	-5.31% (inactive)
CC1=C(C(=O)OCCNC(=O)c2ccccc2O)C(c2ccccc2[N+](=O)[O-])C(C(=O)OCC2CCCO2)=C(C)N1 (stereo unspecified)	-5.77% [at 12 µM] (inactive)

SMILES	activity change (ATP luminescence)
COc1ccc(CN(C)C(=O)c2ccc(NS(=O)(=O)c3ccc(F)cc3)cc2)c(OC)c1OC	-3.83% (inactive)
CC[C@@H]1C/C=C\Cc2ccccc2[C@H](C(=O)C[C@@H](O)CC(C)=O)OC1=O	-4.88% (inactive)
N#Cc1ccc(-c2csc(NNC(=O)c3ccccc3)n2)cc1	2.98% (inactive)
CCn1c(=O)c(C(=O)Nc2ccccn2)c(O)c2ccccc21	-29.2% (inactive)
COc1ccc(CN2CCN(CCSc3ccc(C)cc3)CC2)c(OC)c1OC	5.52% (inactive)
CCOC(=O)C1(Cc2cccc(Cl)c2)CCCN(C(=O)c2ccc(COC)s2)C1 (stereo unspecified)	-0.609% (inactive)
CN(C)CCCNc1cc(C(C)(C)C)nc2c(-c3ccccc3)cnn12	72.4% (inactive)
Cc1ccc2c(c1)Sc1c(ccc3ccccc13)N2	-31% (inactive)
COc1ccc(C(=O)c2c(C)c3ccccc3n2CC(O)CNC(C)C)cc1 (stereo unspecified)	-0.686% (inactive)
COc1ccc(S(=O)(=O)Nc2ccc(O)c3ccccc23)cc1	148% (inactive)
CN(Cc1ccccc1)C(=O)c1nc2ccccn2c1CN1CCCC1c1nccs1 (stereo unspecified)	0.597% (inactive)
CCn1c(=O)c([N+](=O)[O-])c(N2CCN(Cc3ccc4c(c3)OCO4)CC2)c2ccccc21	-14.7% (inactive)
COc1ccc(N2CC(C(=O)N3CCN(c4ccccc4F)CC3)CC2=O)cc1 (stereo unspecified)	-80.3% (inactive)
Cc1occc1C(=O)N1CCCC(N2CCN(c3cccc(C(F)(F)F)c3)CC2)C1 (stereo unspecified)	-1.48% (inactive)
O=C(C(Sc1ccccc1)c1ccccc1)N1CCN(c2ccccc2F)CC1 (stereo unspecified)	-5.26% (inactive)
CC#CC[N+](C)(C)CCCCCCCC	18.9% (inactive)
OCCN1CCN(C2Cc3cc(Cl)ccc3Sc3ccc(Cl)cc32)CC1 (stereo unspecified) (tested in a mixture with another compound)	-11% [at 12 µM] (inactive)
O=[N+]([O-])c1cccc(/C=N/n2cnnc2)c1	2.06% (inactive)
CC(C)NC(=S)NC(c1ccccc1)(c1ccccc1)c1ccccc1	78.9% (inactive)
CC1CCN(C(=O)CCNS(=O)(=O)c2ccc(Br)cc2)CC1	-19% (inactive)
COc1ccc(Br)cc1CN(C)CC(=O)NCc1ccc(F)cc1	-0.267% (inactive)
Cc1nn(-c2ccccc2)c(C)c1NC(=O)COc1ccc(Br)cc1Cl	-4.05% (inactive)

SMILES	activity change (ATP luminescence)
CCSC1=NCCN1C(=O)C(C)(C)Oc1ccc(Cl)cc1	-6.11% (inactive)
Cc1cccc(C)c1NC(=O)CNC(=O)c1c(C)nn(C)c1Cl	-25.8% (inactive)
Cc1cccc(NC(=S)Nc2ccc3cn[nH]c3c2)c1	0.629% (inactive)
NC(=S)N/N=C/c1c(O)ccc2ccccc12	4.57% (inactive)
Cc1ccc(O)c(/C=N/NC(=O)c2[nH]ncc2Br)c1	-11.4% (inactive)
COc1ccc(N(C)S(=O)(=O)c2cccc(C(=O)Nc3nc(C)c(C(C)=O)s3)c2)cc1	-3.12% (inactive)
O=C(c1ccco1)c1coc2c1cc(O)c1ccccc12	-3.38% (inactive)
Cc1ccc2c(C)nc(Nc3nc(CSc4nc5ccccc5[nH]4)cc(=O)[nH]3)nc2c1	56.1% (inactive)
Cc1ccc(C(=O)N/C(=C\c2ccc(-c3ccccc3[N+](=O)[O-])o2)C(=O)NCCCN2CCOCC2)cc1	-20.3% (inactive)
C=CCN1C(=O)N/C(=C/c2ccc(N3CCOCC3)o2)C1=O	-9.61% (inactive)
C[C@H](CO)N1C[C@H](C)[C@@H](CN(C)C(=O)NC2CCCCC2)Oc2c(NC(=O)Nc3ccc(C(F)(F)F)cc3)cccc2C1=O	19.7% (inactive)
COc1ccc(S(=O)(=O)N2CCNCC2)cc1OC	-51.7% (inactive)
CCOC(=O)C(NCCc1ccc(F)cc1)(NC(=O)CC)C(F)(F)F (stereo unspecified)	0.876% (inactive)
Cc1cc(C)cc(OCCCn2ccnc2)c1	-28.9% (inactive)
O=c1[nH]c(NCCCO)nc2c1C1(CCCC1)Cc1ccccc1-2	3.07% (inactive)
Nc1ccc(Nc2ccc([N+](=O)[O-])cc2[N+](=O)[O-])cc1	-11.2% (inactive)
COc1ccccc1NCC(=O)N/N=C/c1c(O)ccc2ccccc12	26.3% (inactive)
C/C(N)=C(/C#N)C(=O)COC(=O)c1cc(-c2ccc(C)cc2)nc2ccccc12	10.7% (inactive)

Source: PubChem BioAssay AID463229 (Broad Institute, 2010)
